Measured values as given in PubChem BioAssay (NCI).
Values joined by “and” are separate entries in the source; they are usually repeats but may differ in a detail not shown here. Identical values can stand only once. This is part of a sample that, as a whole, favours compounds with a hit. Of some 79,000 tested, about 15% had one in any assay. A number with no mark means an inactive call. Active and inactive are the calls of the source. Cut-off read from the data, not from the text of the source: active = growth inhibition above about 70%; inactive = the rest.

Key:
[1] = NCI Yeast Anticancer Drug Screen. Data for the rad50 strain (AID 155);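 note: 0% = growth of vehicle-only cultures of the same strain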; details: S. cerevisiae rad50 strain growth inhibition, hits give high values
Outline: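 Compounds were tested on a yeast strain with an engineered DNA damage repair alteration; the reported value is growth inhibition normalised to vehicle treatment.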

[2] = NCI Yeast Anticancer Drug Screen. Data for the mec2-1 strain (AID 157); details: S. cerevisiae mec2-1 strain, hits give high values
Outline: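 Test agents were screened against the mec2-1 yeast strain, with defined DNA repair or cell cycle alteration. Growth was scored as inhibition against vehicle-only controls.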

[3] = NCI Yeast Anticancer Drug Screen. Data for the sgs1 mgt1 strain (AID 161);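 note: 0% = growth of cultures given vehicle only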; details: S. cerevisiae sgs1 mgt1 strain, hits give high values
Outline: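 Mutant yeast exposed to compound; growth scored against vehicle-only wells.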

[4] = NCI Yeast Anticancer Drug Screen. Data for the cln2 rad14 strain (AID 165);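 note: 0% = growth equal to vehicle treated cultures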; details: S. cerevisiae cln2 rad14 strain, hits give high values
Outline: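 Growth of compound-exposed yeast (cln2 rad14 genotype) measured and expressed as inhibition relative to vehicle.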

[5] = NCI Yeast Anticancer Drug Screen. Data for the bub3 strain (AID 167); details: S. cerevisiae bub3 mutant strain, hits give high values
Outline: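 Growth of a checkpoint-deficient yeast mutant is measured after compound exposure. Values represent inhibition relative to vehicle.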

[6] = NCI Yeast Anticancer Drug Screen. Data for the mlh1 rad18 strain (AID 175); details: S. cerevisiae mlh1 rad18 strain growth inhibition, hits give high values
Outline: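 In this whole-cell yeast screen, a strain with altered DNA damage repair is challenged with compound, and its growth is measured against matched vehicle-treated controls.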

[7] = at 5.0 µM (retest, dose inferred, filed as 0.5)
[8] = at 50.0 µM (retest, dose inferred, filed as 5.0)

| Compound | growth inhibition [1, 7] | growth inhibition [1, 8] | growth inhibition [2, 7] | growth inhibition [2, 8] | growth inhibition [3, 7] | growth inhibition [3, 8] | growth inhibition [4, 7] | growth inhibition [4, 8] | growth inhibition [5, 7] | growth inhibition [5, 8] | growth inhibition [6, 7] | growth inhibition [6, 8] | growth inhibition ([1]; at 50.0 µM) | growth inhibition ([2]; at 50.0 µM) | growth inhibition ([3]; at 50.0 µM) | growth inhibition ([4]; at 50.0 µM) | growth inhibition ([5]; at 50.0 µM) | growth inhibition ([6]; at 50.0 µM) |
| --- | --- | --- | --- | --- | --- | --- | --- | --- | --- | --- | --- | --- | --- | --- | --- | --- | --- | --- |
| Cc1ccccc1N=NC(C#N)C#N | 82% (active) | 99% (active) | 40% | 100% (active) | 85% (active) | 100% (active) | 39% | 99% (active) | 68% | 100% (active) | 78% (active) | 99% (active) |  |  |  |  |  |  |
| O=C(CO)NCCO | 1% | 0% | 3% | 5% | -2% | 2% | 5% | -2% | 5% | -5% | 0% | 2% |  |  |  |  |  |  |
| N#C/C(=N\O)C(N)=O | 19% | 87% (active) | -3% | 93% (active) | 2% | 83% (active) | -1% | 75% (active) | 3% | 86% (active) | 26% | 86% (active) |  |  |  |  |  |  |
| CC1=C(/C=C/C(C)=C/C(=O)O)C(C)(C)CCC1 | 2% | 67% | -2% | 47% | 3% | 83% (active) | 3% | 43% | 4% | 64% | -36% | 64% |  |  |  |  |  |  |
| CN(C)c1ccc(SC#N)cc1 | -4% | 92% (active) | 2% | 85% (active) | -2% | 86% (active) | 3% | 51% | 16% | 95% (active) | -20% | 87% (active) |  |  |  |  |  |  |
| O=C(O)c1ccc(-c2ccccc2)cc1 | 12% | 80% (active) | 0% | 38% | 12% | 69% | -1% | 39% | -1% | 42% | -1% | 47% |  |  |  |  |  |  |
| COc1cccc(NC(=O)c2c(SC)c(C#N)c(=O)n(N)c2N)c1 | 4% | 99% (active) | 10% | 99% (active) | 7% | 99% (active) | 7% | 98% (active) | 7% | 99% (active) | 8% | 99% (active) |  |  |  |  |  |  |
| Nc1cccc2c1-c1ccccc1C2=O | 15% | 89% (active) | 1% | 18% | 4% | 47% |  |  | 1% | 15% | -35% | 29% |  |  |  |  |  |  |
| O=C(CBr)C(Br)C(Br)c1ccccc1 (stereo unspecified) | 98% (active) | 99% (active) | 99% (active) | 100% (active) | 100% (active) | 98% (active) | 99% (active) | 99% (active) | 100% (active) | 100% (active) | 92% (active) | 99% (active) |  |  |  |  |  |  |
| NNc1nc2c(N)ncnc2n1C1OC(CO)C(O)C1O (stereo unspecified) |  |  |  |  |  |  |  |  |  |  |  |  | -7% and 14% | -5.05% and 15.8% | 17.4% and 4.95% | -21.1% and 15.2% | 14.8% and 13.1% | -5.95% and 10.6% |
| [O-][n+]1cccc2cccc(O)c21 | 2% | 61% | -1% | 16% | 1% | 48% |  |  | 1% | 20% | -12% | 49% |  |  |  |  |  |  |
| CCCCOC(=O)c1ccc(O)cc1 |  |  |  |  |  |  |  |  |  |  |  |  | 25.4% and 23% | -2.95% and -1.8% | 8.7% and -6.55% | 3.55% and -11.2% | 8.75% and 33.6% | 23.4% and 48% |
| CN(C)CNC(=S)S | 98% (active) | 99% (active) | 97% (active) | 100% (active) | 100% (active) | 100% (active) | 97% (active) | 51% | 99% (active) | 100% (active) | 97% (active) | 98% (active) |  |  |  |  |  |  |
| O=C1c2ccccc2-c2ccc(O)cc21 | 58% | 95% (active) | 17% | 84% (active) |  |  | 10% | 69% | 10% | 87% (active) | -11% | 90% (active) |  |  |  |  |  |  |
| CC(=O)Nc1ccc(/C=N/NC(=S)NCC(C)C)cc1 | 4% | 10% | 2% | 3% |  |  | 11% | -8% | 5% | 9% | -1% | -4% |  |  |  |  |  |  |
| CC(C)(C)C(=O)CC(c1ccccc1)c1ccccc1 | 11% | 20% | -1% | 3% | 5% | 30% | 12% | 0% |  |  | -13% | 9% |  |  |  |  |  |  |
| O=C(O)/C=C/c1ccc(Cl)cc1 |  |  |  |  |  |  |  |  |  |  |  |  | 16.8% and 8.15% | -8.8% and -22.6% | 16.8% and 2.3% | -35.3% and -6.2% | -3.9% and -3.4% |  |
| O=C(NC(Cc1ccccc1)C(=O)O)OCc1ccccc1 (stereo unspecified) |  |  |  |  |  |  |  |  |  |  |  |  | 4.2% and 0.2% | 23.9% and 6.9% | 12.1% and 1% | -9.35% and -1.55% | 20.7% and -5.15% | 14.7% and 16.9% |
